Measured values from PubChem BioAssay.
Unmarked numbers belong to inactive results. For some assays here: Entries with a potency or affinity are not part of this list. Active and inactive are the calls of the source. Unless noted, the rule behind the calls is not given here.

Experiments:
[1] = antimalarial activity against Dd2 strain (AID 2302;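 active = growth inhibition above 50% at the single 2 µM test dose, taken to imply half-maximal potency below 2 µM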;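 note: 0% = DMSO untreated growth and 100% = chloroquine plus artemisinin killed control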); conditions: P. falciparum Dd2 in RBCs, LDH growth readout, 72 h; at 2 µM; stronger effect = higher value
[2] = human hepatoma cell viability loss – ATP luminescence, cytotoxicity control for P. falciparum antimalarial project, primary screen (AID 2303;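 active = inhibition above 50%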;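 note: 0% = DMSO wells and 100% = digitonin-killed cells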); conditions: HepG2 viability, 24-48 h, at 10 µM, stronger effect = higher value
[3] = biological target: L-lactate dehydrogenase (Plasmodium falciparum (isolate CDC / Honduras)) (UniProt Q27743); experiment: PfLDH activity inhibition – cell lysate, 3D7 strain, counter-screen for P. falciparum growth inhibition project (AID 2304);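 note: 0% = vehicle and 100% = reference inhibitor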; conditions: P. falciparum 3D7 crude extract, LDH APAD/NBT absorbance; at 2 µM; stronger effect = higher value
Sequence of L-lactate dehydrogenase (Plasmodium falciparum (isolate CDC / Honduras)) (Q27743 whole entry, looked up): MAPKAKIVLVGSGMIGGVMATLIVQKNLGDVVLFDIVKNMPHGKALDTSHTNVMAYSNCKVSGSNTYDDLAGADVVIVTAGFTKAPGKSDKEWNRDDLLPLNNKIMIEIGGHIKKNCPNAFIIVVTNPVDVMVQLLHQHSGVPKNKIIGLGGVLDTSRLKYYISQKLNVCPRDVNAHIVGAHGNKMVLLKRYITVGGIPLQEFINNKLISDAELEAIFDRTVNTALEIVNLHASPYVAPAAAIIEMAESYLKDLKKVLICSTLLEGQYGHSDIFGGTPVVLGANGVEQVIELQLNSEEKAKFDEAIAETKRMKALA

[4] = inhibition of 3D7 malaria parasite growth – strain 3D7 (AID 2306);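 note: 0% = DMSO wells and 100% = chloroquine plus artemisinin control wells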; conditions: P. falciparum 3D7 erythrocytic growth, LDH absorbance, 72 h; at 2 µM; stronger effect = higher value
[5] = biological target: Calcium-dependent protein kinase 1 (Plasmodium falciparum (isolate 3D7)) (UniProt P62344); experiment: PfCDPK1 kinase inhibitors, biochemical, TCAMS library (AID 1159585; cut-off not given, nearly all actives have IC50 up to about 0.98 µM;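 note: inhibitors leave more ATP so luminescence rises with inhibition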); conditions: recombinant PfCDPK1, Kinase-Glo ATP depletion luminescence
Sequence of Calcium-dependent protein kinase 1 (Plasmodium falciparum (isolate 3D7)) (P62344 whole entry, looked up): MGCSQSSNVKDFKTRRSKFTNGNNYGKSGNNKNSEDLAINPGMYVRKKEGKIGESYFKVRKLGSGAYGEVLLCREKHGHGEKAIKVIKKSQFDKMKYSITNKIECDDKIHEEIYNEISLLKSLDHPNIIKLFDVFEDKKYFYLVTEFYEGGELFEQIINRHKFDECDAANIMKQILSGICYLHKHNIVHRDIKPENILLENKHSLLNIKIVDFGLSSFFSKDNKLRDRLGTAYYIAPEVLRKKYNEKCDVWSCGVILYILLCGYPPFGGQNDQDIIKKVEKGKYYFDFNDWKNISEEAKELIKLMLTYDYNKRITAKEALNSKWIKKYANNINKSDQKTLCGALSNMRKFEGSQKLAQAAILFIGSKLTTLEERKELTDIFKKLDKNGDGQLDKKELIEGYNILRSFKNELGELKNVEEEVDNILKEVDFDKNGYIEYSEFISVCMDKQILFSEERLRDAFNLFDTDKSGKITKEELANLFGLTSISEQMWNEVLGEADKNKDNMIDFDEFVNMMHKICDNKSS

[6] = biological target: Plasmodium falciparum protein kinase 6 (PK6, PF3D7_1337100) (UniProt Q8IDW1); experiment: PfPK6 kinase inhibitors, biochemical, TCAMS library (AID 1159586); conditions: recombinant PfPK6, Kinase-Glo ATP depletion luminescence
Sequence of Plasmodium falciparum protein kinase 6 (PK6, PF3D7_1337100) (Q8IDW1 1-305): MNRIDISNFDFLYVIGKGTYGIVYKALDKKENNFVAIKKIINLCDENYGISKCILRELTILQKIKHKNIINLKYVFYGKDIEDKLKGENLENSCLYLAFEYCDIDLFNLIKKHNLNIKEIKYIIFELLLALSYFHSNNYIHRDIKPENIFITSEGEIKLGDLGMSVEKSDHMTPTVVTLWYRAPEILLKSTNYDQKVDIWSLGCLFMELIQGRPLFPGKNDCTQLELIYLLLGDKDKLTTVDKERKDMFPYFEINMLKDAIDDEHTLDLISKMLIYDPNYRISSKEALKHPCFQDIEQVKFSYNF

[7] = biological target: Protein kinase 7 (PK7), Plasmodium falciparum 3D7 (PF3D7_0213400) (UniProt Q7YTF7); experiment: inhibition of Plasmodium PK7 catalytic activity – biochemical, TCAMS antimalarial set, Kinase-Glo luminescence (AID 1159587); conditions: recombinant PfPK7, Kinase-Glo ATP depletion luminescence
Sequence of Protein kinase 7 (PK7), Plasmodium falciparum 3D7 (PF3D7_0213400) (Q7YTF7 1-343): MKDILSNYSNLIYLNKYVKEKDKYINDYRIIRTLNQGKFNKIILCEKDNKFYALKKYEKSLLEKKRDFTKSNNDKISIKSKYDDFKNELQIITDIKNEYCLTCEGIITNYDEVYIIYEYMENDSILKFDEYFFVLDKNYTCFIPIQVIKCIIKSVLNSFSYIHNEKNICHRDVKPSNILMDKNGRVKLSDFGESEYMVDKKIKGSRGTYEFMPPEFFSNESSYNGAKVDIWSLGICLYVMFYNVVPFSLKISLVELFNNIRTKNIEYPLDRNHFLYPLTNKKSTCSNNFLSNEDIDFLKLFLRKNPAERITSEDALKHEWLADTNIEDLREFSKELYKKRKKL

[8] = biological target: Calcium-dependent protein kinase 4 (Plasmodium falciparum (isolate 3D7)) (UniProt Q8IBS5); experiment: PfCDPK4 kinase inhibitors, biochemical, TCAMS library (AID 1159588; cut-off not given, nearly all actives have IC50 up to about 0.91 µM); conditions: recombinant PfCDPK4, Kinase-Glo ATP depletion luminescence
Sequence of Calcium-dependent protein kinase 4 (Plasmodium falciparum (isolate 3D7)) (Q8IBS5 whole entry, looked up): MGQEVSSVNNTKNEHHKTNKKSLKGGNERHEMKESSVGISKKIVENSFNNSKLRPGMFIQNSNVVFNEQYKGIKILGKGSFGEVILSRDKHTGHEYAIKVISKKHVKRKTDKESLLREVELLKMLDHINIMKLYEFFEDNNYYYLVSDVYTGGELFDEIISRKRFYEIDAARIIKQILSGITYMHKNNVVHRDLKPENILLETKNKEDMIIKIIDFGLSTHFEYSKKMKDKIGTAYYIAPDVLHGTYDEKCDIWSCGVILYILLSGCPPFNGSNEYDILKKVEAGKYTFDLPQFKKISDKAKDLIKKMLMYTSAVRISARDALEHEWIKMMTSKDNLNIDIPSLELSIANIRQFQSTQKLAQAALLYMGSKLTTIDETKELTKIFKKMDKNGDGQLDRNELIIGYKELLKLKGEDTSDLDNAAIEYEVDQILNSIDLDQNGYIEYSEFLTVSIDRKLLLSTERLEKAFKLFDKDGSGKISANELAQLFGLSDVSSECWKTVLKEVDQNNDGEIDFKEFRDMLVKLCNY

Row | Compound | growth inhibition [1] | inhibition [2] | inhibition [3] [%] | growth inhibition [4] | outcome [5] | outcome [6] | outcome [7] | outcome [8]
1 | c1ccc2cc(CNCCCN3CCN(CCCNCc4ccc5ccccc5c4)CC3)ccc2c1 | 65% (active) | 60% (active) | 2 | 100% (active) | inactive | inactive | inactive | inactive
2 | NC(CC1CC(=O)N1CC(=O)O)C(=O)O (stereo not given) | -3% | 56% (active) | -5 | 95% (active) | inactive | inactive | inactive | inactive
3 | CC(C)CN1C(=O)c2ccccc2C(C(=O)Nc2cccc(C#N)c2)C1c1cccs1 (stereo not given) | 100% (active) | 11% | -4 | 101% (active) | inactive | inactive | inactive | inactive
4 | Clc1ccc2c(N3CCCNCC3)ccnc2c1 | 99% (active) | 11% | -1 | 100% (active) | inactive | inactive | inactive | inactive
5 | CCOc1cc2c(cc1OCC)C(c1ccc(O)c(Cl)c1)NCC2 (stereo not given) | 98% (active) | 6% | 4 | 98% (active) | inactive | inactive | inactive | inactive
6 | OCC1CCN(Cc2cccc(-c3ccc(-c4nc5ccc(C(F)(F)F)cc5[nH]4)s3)c2)CC1 | 90% (active) | -6% | -9 | 99% (active) | inactive | inactive | inactive | inactive
7 | O=[N+]([O-])c1cccc(Nc2nccc(-c3cnn4ncccc34)n2)c1 | 74% (active) | 33% | -1 | 87% (active) | inactive | inactive | inactive | inactive
8 | CCC(C)(C)c1ccc(S(=O)(=O)Nc2ccc(Cl)c(OCCN3CCCCC3)c2)cc1 | 93% (active) | 100% (active) | 0 | 88% (active) | inactive | inactive | inactive | inactive
9 | COc1ccc(-c2cnc3[nH]cc(-c4ccc(C(=O)O)cc4)c3c2)cn1 | 99% (active) | 35% | -1 | 95% (active) | inactive | inactive | inactive | inactive
10 | COc1ccc2nc(C)cc(Nc3ccc(Oc4ccc5ccccc5c4Cl)c(Cl)c3)c2c1 | 98% (active) | 32% | 7 | 100% (active) | inactive | inactive | inactive | inactive
11 | N#Cc1ccc(N2CCN(Cc3cccc(-c4ccc(-c5nc6ccccc6[nH]5)cc4)c3)CC2)nc1 | 40% | 45% | -1 | 89% (active) | inactive | inactive | inactive | inactive
12 | CC(=O)c1c(Cc2ccccc2Cl)c[nH]c1C | 53% (active) | -2% | 0 | 95% (active) | inactive | inactive | inactive | inactive
13 | CCCCCN1CCCN(Cc2cccc(NC(=O)c3ccc4ccccc4c3)c2)CC1 | 16% | 27% | -5 | 86% (active) | inactive | inactive | inactive | inactive
14 | CCN(CC)CCOC(=O)c1ccc(NC(=O)c2cc(-c3ccc(C)cc3)nc3ccccc23)cc1 | 12% | 22% | -4 | 97% (active) | inactive | inactive | inactive | inactive
15 | Fc1ccccc1COc1ccc(Nc2ncnc3ccc(-c4nnc(C(F)(F)F)o4)cc23)cc1Cl | 46% | 7% | 4 | 100% (active) | inactive | inactive | inactive | inactive
16 | N#Cc1ccc2c(c1)CCN(CCCn1c(-c3ccc4ccccc4c3)nc3ccncc31)CC2 | 97% (active) | 38% | 4 | 102% (active) | inactive | inactive | inactive | inactive
17 | CC(=O)N(C)c1cccc(CNc2cc(C)nc(Nc3ccc(C)cc3)n2)c1 | 21% | 8% | -9 | 97% (active) | inactive | inactive | inactive | inactive
18 | CCOC(=O)NC1=NC(C)(C)N(OCCCOc2cc(Cl)c(Cl)cc2Cl)C(NC(=O)OCC)=N1 | 97% (active) | 63% (active) | 5 | 91% (active) | inactive | inactive | inactive | inactive
19 | O=C(Cc1cnc[nH]1)Nc1cccc(-c2cccc(-c3nc4ccc(F)cc4[nH]3)c2)c1 | 97% (active) | 21% | 2 | 101% (active) | inactive | inactive | inactive | inactive
20 | O=C(Nc1ccc2oc(-c3ccc(Cl)cc3Cl)nc2c1)c1ccc([N+](=O)[O-])o1 | 78% (active) | 39% | 3 | 95% (active) | inactive | inactive | inactive | inactive

Row | Compound | growth inhibition [1] | inhibition [2] | inhibition [3] [%] | growth inhibition [4] | outcome [5] | outcome [6] | outcome [7] | outcome [8]
21 | FC(F)(F)CNc1nc(Nc2ccc3ncccc3c2)nc2[nH]ccc12 | 83% (active) | 37% | 0 | 87% (active) | inactive | inactive | inactive | inactive
22 | CC(C)C[C@H](NC(=O)[C@H](Cc1ccccc1)NC(=O)CCN1C(=O)COc2ccc(C(=O)O)cc21)C(=O)NC(CC1CCCCC1)C(O)CC(=O)NCCCn1ccnc1 (stereo not given in full) | -4% | -3% | -8 | 99% (active) | inactive | inactive | inactive | inactive
23 | c1ccc(CN2CCC(NCc3ccccc3-c3cccc(CNCc4ccc5c(c4)OCO5)c3)CC2)cc1 | 69% (active) | 37% | 4 | 102% (active) | inactive | inactive | inactive | inactive
24 | CC(C)(C)c1ccc(OCCCON2C(N)=NC(N)=NC2(C)C)cc1 | 76% (active) | 77% (active) | -4 | 93% (active) | inactive | inactive | inactive | inactive
25 | Oc1cccc(-c2nc(-c3ccccc3)c(-c3ccc(Oc4ccc(-c5[nH]c(-c6cccc(O)c6)nc5-c5ccccc5)cc4)cc3)[nH]2)c1 | 96% (active) | 6% | 0 | 91% (active) | inactive | inactive | inactive | inactive
26 | CN1CCCC1CCNC(=O)[C@H](CC1CCCCC1)NC(=O)c1ccc(O)c(-c2ccc(Cl)c(Cl)c2)c1 (stereo not given in full) | 35% | 0% | 3 | 98% (active) | inactive | inactive | inactive | inactive
27 | Cn1nc(-c2ccc(Cl)cc2)c2cc(C(=O)NCCN3CCOCC3)sc21 | 29% | 21% | -8 | 97% (active) | inactive | inactive | inactive | inactive
28 | O=C(N[C@@H](CC1CCCCC1)C(=O)NC1CCCc2ccccc21)c1ccc(O)c(-c2ccc(Cl)c(Cl)c2)c1 (stereo not given in full) | 99% (active) | 1% | -3 | 98% (active) | inactive | inactive | inactive | inactive
29 | O=C(Cc1cnc[nH]1)Nc1cccc(-c2ccc(-c3nc4ccccc4[nH]3)cc2)c1 | 72% (active) | 7% | -1 | 99% (active) | inactive | inactive | inactive | inactive
30 | O=C(Nc1ccc(Cl)cc1)Nc1ccc(OCC(O)CN2CCCCC2)cc1 (stereo not given) | 13% | 18% | -1 | 83% (active) | inactive | inactive | inactive | inactive
31 | CCOC(=O)c1ccc(NC(=O)Nc2cccc(-c3ccc(-c4nc5ccccc5[nH]4)cc3)c2)cc1 | 86% (active) | 54% (active) | -2 | 100% (active) | inactive | inactive | inactive | inactive
32 | COc1cc(O)c2c(=O)c(OC)c(-c3cccc(Cl)c3OC3O[C@H](CO)[C@@H](O)[C@H](O)[C@H]3O)oc2c1OC (stereo not given in full) | 6% | 16% | -2 | 101% (active) | inactive | inactive | inactive | inactive
33 | COc1cc(CNCCCCCCNCc2cc(OC)cc3ccccc23)c2ccccc2c1 | 94% (active) | 57% (active) | -5 | 100% (active) | inactive | inactive | inactive | inactive
34 | O=C(Nc1cccc(C(F)(F)F)c1)c1ccc(S(=O)(=O)NCC2CCN(CC3CCCCC3)CC2)cc1 | 49% | 24% | -4 | 100% (active) | inactive | inactive | inactive | inactive
35 | Oc1ccc2ncnc(Nc3ccc(OCc4cccc(F)c4)c(Cl)c3)c2c1 | 30% | 24% | 2 | 100% (active) | inactive | inactive | inactive | inactive
36 | COc1ccc([N+](=O)[O-])cc1N(Cc1ccccc1-c1ccccc1)S(=O)(=O)c1ccc(C(F)(F)F)cc1[N+](=O)[O-] | 92% (active) | 2% | -6 | 88% (active) | inactive | inactive | inactive | inactive
37 | CCOC(=O)c1ccc(COc2ccc(C)nc2)cc1 | -7% | 14% | -8 | 100% (active) | inactive | inactive | inactive | inactive
38 | Cc1cc(N[C@@H](Cc2ccccc2)C(=O)NCCc2ccccc2)nc(NCc2ccccc2C)n1 | 85% (active) | 37% | -2 | 99% (active) | inactive | inactive | inactive | inactive
39 | CCOC(=O)CNCC(=O)c1ccc(OCc2ccccc2)cc1 | 43% | 4% | -3 | 95% (active) | inactive | inactive | inactive | inactive
40 | COc1cc2nc(NCCc3ccccc3)nc(NCc3ccc(C#N)cc3)c2cc1OC | 100% (active) | 52% (active) | 0 | 100% (active) | inactive | inactive | inactive | inactive
